Test results published in PubChem BioAssay (NCI).
The panel holds about 83,000 compounds, 20% with a hit somewhere; the sample as a whole holds those more often.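 Method: cells in 96-well plates; compound added at one concentration; 48 h incubation; percent growth measured; values under 10 scored active.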 Calls of active or inactive are those of the source.

Test system: CCRF-CEM leukemia
Test: NCI-60 one-dose screen, 48 h (100 = growth as untreated, 0 = no growth, -100 = all killed)
Settings: 10 µM unless noted
Procedure: Growth inhibition of the CCRF-CEM human tumor cell line is measured as a screen for anti-cancer activity. Cells are grown in 96 well plates and exposed to the test compound for 48 hours. Compounds are tested at a single concentration, which is 10^-5 M for most compounds. The reported endpoint is percent growth (GI% or GIPRCNT), where numbers from 0 - 100% represent growth inhibition, and numbers from -100% - 0 represent cell death. For example, a value of 40 represents 60% growth inhibition. A value of 0 means no net growth occurred over the course of the experiment. A value of -40 indicates 40% of cells at the beginning of the experiment died by the end of the experiment. A value of -100 means all cells are dead at the end of the experiment.
NCI-60 Human Tumor Cell Lines Screen was performed using the standard one-dose NCI protocol, which is described in more detail at https://dtp.cancer.gov/discovery_development/nci-60/default.htm.
Compounds with GIPRCNT values below 10 were considered active. Activity score was based on GIPRCNT using the following formula: […]
Score is 0 for GIPRCNT values of 100 or above, 50 for GIPRCNT values of 0, and 100 for GIPRCNT values of -100.

| Structure (SMILES) | growth |
| --- | --- |
| CC1(C)N=C(N)N=C(N)N1c1ccc(CCCCc2ccc(S(=O)(=O)F)cc2)cc1 | 23.4% (inactive) |
| FC(F)=C(F)c1ccccc1 | 80.3% (inactive) |
| c1ccc2nc(OCCN3CC3)ccc2c1 | 31.7% (inactive) |
| Cc1cc(N(CCCl)CCCl)ccc1C=Nc1ccc2ccccc2c1 | 55.3% (inactive) |
| O=C(NCCNC(=O)c1ccc([As](O)O)cc1)c1ccc([As](O)O)cc1 | 105% (inactive) |
| C[C@]12C[C@H](O)[C@H]3[C@@H](CCC4=CC(=O)CC[C@@]43C)[C@@H]1CC[C@@H]2O | 97.3% (inactive) |
| ClCCN(CCCl)c1nc(Cl)c(C2CC(c3ccccc3)=NN2c2ccccc2)s1 (stereo not given) | 88.9% (inactive) |
| COc1ccc(C(c2ccc(OC)cc2)C(Cl)(Cl)Cl)cc1 | 55.6% (inactive) |
| Cc1ccc(N)cc1[As]=[As]c1cc(N)ccc1C (stereo not given) | -38% (active) |
| CC12CCC(=O)C=C1C(O)CC1C2CCC2(C)C(O)CCC12 (stereo not given) | 103% (inactive) |
| O=C(CI)Nc1ccc(Br)cc1 | -31.7% (active) |
| COc1ccc(C(=O)c2ccc([As]=O)cc2)cc1 (stereo not given) | -25.1% (active) |
| O=C(Nc1ccc(S(=O)(=O)F)cc1)Oc1ccccc1 | 88.1% (inactive) |
| Cc1cc(C)nc(C)c1.[Cl][Hg][Cl] | 78.3% (inactive) |
| OC1(c2ccccc2F)c2ccccc2C2=NCCN21 (stereo not given) | 93% (inactive) |
| ClCCN(CCCl)c1ccc(C=NCCc2c[nH]c3ccccc23)cc1 | 54.1% (inactive) |
| C/C(=C\c1cc(C(F)(F)F)n(-c2ccc(N)cc2)n1)[C@@H]1C[C@@H]2O[C@]2(C)CCC[C@H](C)[C@H](O)[C@@H](C)C(=O)C(C)(C)[C@@H](O)CC(=O)O1 | 12.8% (inactive) |
| [O]=[Sn]([CH]1CCCCC1)[CH]1CCCCC1 | -42.2% (active) |
| O=S(=O)(Cl)c1ccccc1 (tested in a mixture with another compound) | 114% (inactive) |
| O=C(N/N=C/c1ccc(N(CCCl)CCCl)cc1)c1cc(=O)[nH]c(=O)[nH]1 | 66.5% (inactive) |

| Structure (SMILES) | growth |
| --- | --- |
| N#C[Se]CCCNS(=O)(=O)C1CC2C=CC1C2 (stereo not given) | 17.4% (inactive) |
| CC(C)N=C(NC(C)C)N1CC1 | 116% (inactive) |
| O=[N+]([O-])c1ccc(/C=C/C=C/c2ccc(S(=O)(=O)F)cc2)c(Cl)c1 | 85.8% (inactive) |
| C[C@]12CC[C@H]3[C@@H](C[C@@H]4N=C(c5ccc(O)cc5)S[C@@]45C[C@H](O)CC[C@]35C)[C@@H]1CC[C@@H]2O | 13.1% (inactive) |
| N#CC1c2ccccc2C=CN1C(=O)c1ccc(N(CCCl)CCCl)cc1 (stereo not given) | 87% (inactive) |
| NS(=O)(=O)c1nc[nH]c1[N+](=O)[O-] | 106% (inactive) |
| CO[C@@H](c1ccccc1Cl)[C@H](C)OC(N)=O | 82.6% (inactive) |
| Nc1nc(N)c(-c2ccc(Cl)c(Cl)c2)c(/C=C/c2ccc(S(=O)(=O)F)cc2)n1 | 58.7% (inactive) |
| O=C(O)C1(Br)CC12c1ccccc1-c1ccccc12 (stereo not given) | 97.4% (inactive) |
| COc1ccc(C2SCC(=O)Nc3c2c(C)nn3-c2nc3ccc(C)cc3s2)cc1O (stereo not given) | 27.6% (inactive) |
| Cc1nnc([S-])s1.[Au+].c1ccc([PH+](c2ccccc2)c2ccccc2)cc1 | 0.579% (active) |
| C/C1=C/C(=O)O[C@@H]2C[C@@H](CC[C@H](C)/C=C\C=C\CC1)O[C@@](OCCc1ccccc1)([C@@H]1CSC(=O)N1)C2 | 21.2% (inactive) |
| O=C(O)CNC(=O)c1ccccc1 | 101% (inactive) |
| ClCCN(CCCl)c1nc(Cl)c(C2CC(c3ccc(Cl)cc3)=NN2c2cc(Cl)cc(Cl)c2)s1 (stereo not given) | 99.7% (inactive) |
| CN1CCN(C(=O)COc2ccc(/C=C3\CC4C5CC=C6CC(Cl)CCC6(C)C5CCC4(C)C3=O)cc2)CC1 (stereo not given) | 49.3% (inactive) |
| C[C@]12CC[C@@H]3C4=C(CC[C@H]3[C@@H]1CC[C@@H]2O)CC(=O)CC4 | 96.3% (inactive) |
| C#CC1(O)CCC2(C)C(CCC3C4CCC(=O)C4(C)CCC32)C1 (stereo not given) | 91.2% (inactive) |
| CC(=O)C1C(=O)N(C)C(=O)N(C)C1=O | 97.2% (inactive) |
| CC[C@]12C=CCN3CC[C@@]4(c5ccc(OC)cc5N(C)[C@H]4[C@@](O)(C(=O)OC)[C@@H]1OC(=O)CCCN1CCN(CCCC(=O)O[C@@H]4[C@]5(CC)C=CCN6CC[C@@]7(c8ccc(OC)cc8N(C)[C@H]7[C@@]4(O)C(=O)OC)[C@@H]65)CC1)[C@@H]32 | -56.7% (active) |
| CCOc1ccc(C(O)CN(C)Cc2ccccc2)cc1Cl (stereo not given) | 108% (inactive) |
